Screens (PubChem)
TDP1 cell noCPT – qHTS for Inhibitors of human tyrosyl-DNA phosphodiesterase 1 (TDP1): qHTS in cells in absence of CPT | Potency, µM (doses to about 46.2 µM), hits mostly inhibitors | DT40 Tdp1-/- hTDP1 cells, no CPT, ATP luminescence, 48 h | hit rate 15% among 420,000; also: nearly all actives have a fitted effect of over 55% in size
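DT40 Tdp1-/-;hTDP1 cells, no CPT (DMSO vehicle only), 400 cells/well; compounds pin-transferred; ≥48 hr, 37 °C; CellTiter-Glo 30 min RT dark, luminescence read.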
KB-V1 MDR tox – qHTS assay for MDR1-selective chemotherapeutics: Primary screen using the drug-selected MDR subline cells KB-V1 | KB-V1 MDR cells viability, CellTiter-Glo, 72 h | hit rate 3.4% among 400,000 | Potency, µM (top dose mostly 46.1 µM), hits mostly cytotoxic | AID 1347076, 2019; also: nearly all actives have a fitted effect of over 60% in size
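Cytotoxicity via CellTiter-Glo luminescence after 72 h compound exposure at 37 degrees C. Cells: drug-selected KB-V1 line, DMEM phenol-red free plus 10% FBS. Compounds tested at multiple concentrations; normalized data fitted to concentration-effect curves.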
DT40 TDP1 CPT – qHTS for Inhibitors of human tyrosyl-DNA phosphodiesterase 1 (TDP1): qHTS in cells in presence of CPT. Potency, µM (doses to about 46.2 µM), most hits filed as inhibitors. chicken DT40 Tdp1-/-;hTDP1 cells + 20 nM CPT, ATP luminescence, 48 h. hit rate 12% among 420,000; also: nearly all actives have a fitted effect of over 55% in size
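Chicken DT40 Tdp1-/- cells complemented with human TDP1, 400 cells/well, exposed to compounds plus 20 nM camptothecin for at least 48 h at 37 C; viability read as ATP content by CellTiter-Glo luminescence.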
HT1080NT lethal – qHTS for induction of synthetic lethality in tumor cells producing 2HG: qHTS for the HT-1080-NT fibrosarcoma cell line | hit rate 1.6% among 360,000 | AID 686970, 2013 | HT-1080-NT fibrosarcoma viability, CellTiter-Glo ATP luminescence, 48 h | Potency, µM (series often up to 46.1 µM), hits mostly cytotoxic;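 also: NT is the 2HG producing partner of a matched IDH1 knockdown line; nearly all actives have a fitted effect of over 55% in size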
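Read-out is CellTiter-Glo luminescence after 10 minutes at room temperature, following 48 hours' compound treatment of HT-1080-NT cells (750 cells/well, RPMI, 5% FBS, 37 degrees C).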
HT1080 IDH1KD tx – qHTS for induction of synthetic lethality in tumor cells producing 2HG: qHTS for the HT-1080-IDH1KD cell line. AID 686971, 2013. Potency, µM (highest dose often 46.1 µM), usual class: cytotoxic. hit rate 2% among 360,000. HT-1080 IDH1 knockdown viability, ATP luminescence, 48 h
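Viability of IDH1-knockdown HT-1080 fibrosarcoma cells was assessed by CellTiter-Glo after 48 h at 37 °C with titrated compound; concentration-effect curves were classified by fit quality and response size.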
KB-3-1 tox – qHTS assay for MDR1-selective chemotherapeutics: Primary screen using the parental adenocarcinoma cell KB-3-1; KB-3-1 viability, CellTiter-Glo ATP luminescence, 72 h; Potency, µM (series often up to 46.1 µM), hits mostly cytotoxic; hit rate 1.4% among 400,000; also: nearly all actives have a fitted effect of over 60% in size
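KB-3-1 cells, DMEM (no phenol red) + 10% FBS; compound by pin transfer, 72 h, 37 °C. Readout: CellTiter-Glo luminescence after 10 min. Data normalized, curve-fitted.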
Numbers stand for hits; 0 = inactive; ? = inconclusive; - = no result shown; [ ] = remark or other dose. In the library only some 19% were active in any assay of this set; here they are far more common. Calls follow the shape of the dose curve; as a rule, active = well fitted curve in the direction sought with a large enough effect; inconclusive = small, poorly fitted or top-dose-only effect, or another doubt; inactive = no such curve, though single readings can be large; an effect the other way counts as inactive or inconclusive.

SMILES | TDP1 cell noCPT | KB-V1 MDR tox | DT40 TDP1 CPT | HT1080NT lethal | HT1080 IDH1KD tx | KB-3-1 tox
O=[N+]([O-])c1ccc(Oc2cccc(Br)c2)c2ccncc12 | ? | ? | ? | 21µM | ? | ?
COc1ccc(S(=O)(=O)NCc2ccccn2)c(C)c1C | ? | 0 | 0 | 0 | 0 | 0
CC(=O)c1cc(F)c(N2CCN(C(=O)Cc3ccccc3)CC2)cc1C | 15µM | ? | 15µM | 0 | 0 | 0
Cc1ccc(Cc2cnc(N3C(=N)SC(c4ccccc4)C3=O)s2)cc1 (stereo unspecified) | 16µM | ? | 16µM | 0 | 0 | 0
COc1ccc(CCNC(=O)CN2CCN(c3cccc(Cl)c3)CC2)cc1OC | 20.6µM | ? | 20.6µM | 0 | 0 | 0
Cc1cccc(C2c3[nH]c4ccccc4c3CCN2C(=O)c2ocnc2C)n1 (stereo unspecified) | ? | 0 | 0 | 0 | 0 | 0
CCOC(=O)C1CCN(Cc2cnc(Oc3ccc(C(C)(C)C)cc3)s2)CC1 | 21µM | 0 | ? | 0 | 0 | 0
O=C(NC(=S)NC1CCCc2ccccc21)c1ccco1 (stereo unspecified) | ? | 0 | 16µM | 0 | 0 | 0
CCOc1ccc(NC(=O)C(=O)N/N=C\c2ccc(CNS(=O)(=O)c3ccccc3)o2)cc1 | 20.6µM | ? | ? | ? | ? | 0
COc1ccc(-c2n[nH]c(=S)n2-c2ccc3c(c2)OCCO3)cc1 | ? | 0 | ? | 0 | 0 | 0
Cc1cc(NC(=O)CSc2nnc3ccc(-c4ccc(F)cc4)nn23)no1 | 0 | 0 | 0 | 0 | 0 | 0
CSc1ncccc1C(=O)NCCN1Cc2ccccc2OC(c2ccccc2F)C1 (stereo unspecified) | ? | - | 0[9.04 µM] | - | - | -
CCOC(=O)C1CCCN(S(=O)(=O)c2ccc(NC(C)=O)cc2)C1 (stereo unspecified) | 0 | 0 | 0 | 0 | 0 | 0
CC(=O)c1cccc(NC(=S)NCCC2=CCCCC2)c1 | 15µM | 0 | 16µM | 0 | ? | 0
Cc1ccc(NC(=O)CC(c2ccc(F)cc2)N2Cc3ccccc3C2=O)cc1C (stereo unspecified) | 0 | - | 0 | - | - | -
C=CCn1cccc(C(=O)Nc2ccc(OCC)cc2)c1=O | 0 | 0 | 0 | 0 | 0 | ?
N#Cc1ccc(C(=O)N2CCCCC2c2cc(C(=O)Nc3ccc4c(c3)OCO4)no2)cc1 (stereo unspecified) | 23µM | 0 | ? | ? | 0 | 0
Cc1ccc(S(=O)(=O)N2CCC(=O)N(C(COCc3ccc(C(F)(F)F)cc3)Cc3ccccc3)CC2)cc1 (stereo unspecified) | 18µM | 0 | 9.2µM | 0 | 0 | 0
Cc1ccc2c(c1)N(C)/C(=C/c1cccc[n+]1CCO)S2 | 1.2µM | 0 | 1.6µM | ? | ? | 1.8µM
O=C(/C=C\c1ccccc1)NC1CC(=O)N(c2ccccc2)C1 (stereo unspecified) | 0 | - | 0 | - | - | -
COC(=O)c1ccc(CSc2nnc(-c3c[nH]c4ccccc34)n2C)o1 | 13µM | 0 | 23.1µM | 0 | 0 | 0
O=C(NCc1ccccc1)C(=O)Nc1ccc2nc3n(c(=O)c2c1)CCCCC3 | 0 | 0 | 0 | - | - | 0
Cc1cc(=O)oc2cc(OCC(=O)N3CCCC(C)C3)ccc12 (stereo unspecified) | 0 | 0 | 0 | 0 | 0 | 0
COc1ccc(N(C(=O)c2ccc(OC)c(OC)c2)S(=O)(=O)c2ccc(Cl)cc2)cc1 | 21µM | 0 | 26µM | - | - | 0
